Pf apPOL inh = Pf-apPOL DNA polymerase inhibition; Recombinant Pf-apPOL, molecular beacon fluorescence, 1.5 h; inhibition, % at 10 µM; 0.25% of 210,000 active; AID 1794808
mHTT CaM bind = inhibitors of human mutant huntingtin-calmodulin interaction; 3.6% of 190,000 active; AID 1671202; P42858; AlphaScreen His-mHTT/GST-CaM binding, luminescence; inhibition, % at 15 µM;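 further: 0% = both proteins with DMSO and 100% = one protein alone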
Target sequence (P42858 whole entry, looked up, stated change not applied): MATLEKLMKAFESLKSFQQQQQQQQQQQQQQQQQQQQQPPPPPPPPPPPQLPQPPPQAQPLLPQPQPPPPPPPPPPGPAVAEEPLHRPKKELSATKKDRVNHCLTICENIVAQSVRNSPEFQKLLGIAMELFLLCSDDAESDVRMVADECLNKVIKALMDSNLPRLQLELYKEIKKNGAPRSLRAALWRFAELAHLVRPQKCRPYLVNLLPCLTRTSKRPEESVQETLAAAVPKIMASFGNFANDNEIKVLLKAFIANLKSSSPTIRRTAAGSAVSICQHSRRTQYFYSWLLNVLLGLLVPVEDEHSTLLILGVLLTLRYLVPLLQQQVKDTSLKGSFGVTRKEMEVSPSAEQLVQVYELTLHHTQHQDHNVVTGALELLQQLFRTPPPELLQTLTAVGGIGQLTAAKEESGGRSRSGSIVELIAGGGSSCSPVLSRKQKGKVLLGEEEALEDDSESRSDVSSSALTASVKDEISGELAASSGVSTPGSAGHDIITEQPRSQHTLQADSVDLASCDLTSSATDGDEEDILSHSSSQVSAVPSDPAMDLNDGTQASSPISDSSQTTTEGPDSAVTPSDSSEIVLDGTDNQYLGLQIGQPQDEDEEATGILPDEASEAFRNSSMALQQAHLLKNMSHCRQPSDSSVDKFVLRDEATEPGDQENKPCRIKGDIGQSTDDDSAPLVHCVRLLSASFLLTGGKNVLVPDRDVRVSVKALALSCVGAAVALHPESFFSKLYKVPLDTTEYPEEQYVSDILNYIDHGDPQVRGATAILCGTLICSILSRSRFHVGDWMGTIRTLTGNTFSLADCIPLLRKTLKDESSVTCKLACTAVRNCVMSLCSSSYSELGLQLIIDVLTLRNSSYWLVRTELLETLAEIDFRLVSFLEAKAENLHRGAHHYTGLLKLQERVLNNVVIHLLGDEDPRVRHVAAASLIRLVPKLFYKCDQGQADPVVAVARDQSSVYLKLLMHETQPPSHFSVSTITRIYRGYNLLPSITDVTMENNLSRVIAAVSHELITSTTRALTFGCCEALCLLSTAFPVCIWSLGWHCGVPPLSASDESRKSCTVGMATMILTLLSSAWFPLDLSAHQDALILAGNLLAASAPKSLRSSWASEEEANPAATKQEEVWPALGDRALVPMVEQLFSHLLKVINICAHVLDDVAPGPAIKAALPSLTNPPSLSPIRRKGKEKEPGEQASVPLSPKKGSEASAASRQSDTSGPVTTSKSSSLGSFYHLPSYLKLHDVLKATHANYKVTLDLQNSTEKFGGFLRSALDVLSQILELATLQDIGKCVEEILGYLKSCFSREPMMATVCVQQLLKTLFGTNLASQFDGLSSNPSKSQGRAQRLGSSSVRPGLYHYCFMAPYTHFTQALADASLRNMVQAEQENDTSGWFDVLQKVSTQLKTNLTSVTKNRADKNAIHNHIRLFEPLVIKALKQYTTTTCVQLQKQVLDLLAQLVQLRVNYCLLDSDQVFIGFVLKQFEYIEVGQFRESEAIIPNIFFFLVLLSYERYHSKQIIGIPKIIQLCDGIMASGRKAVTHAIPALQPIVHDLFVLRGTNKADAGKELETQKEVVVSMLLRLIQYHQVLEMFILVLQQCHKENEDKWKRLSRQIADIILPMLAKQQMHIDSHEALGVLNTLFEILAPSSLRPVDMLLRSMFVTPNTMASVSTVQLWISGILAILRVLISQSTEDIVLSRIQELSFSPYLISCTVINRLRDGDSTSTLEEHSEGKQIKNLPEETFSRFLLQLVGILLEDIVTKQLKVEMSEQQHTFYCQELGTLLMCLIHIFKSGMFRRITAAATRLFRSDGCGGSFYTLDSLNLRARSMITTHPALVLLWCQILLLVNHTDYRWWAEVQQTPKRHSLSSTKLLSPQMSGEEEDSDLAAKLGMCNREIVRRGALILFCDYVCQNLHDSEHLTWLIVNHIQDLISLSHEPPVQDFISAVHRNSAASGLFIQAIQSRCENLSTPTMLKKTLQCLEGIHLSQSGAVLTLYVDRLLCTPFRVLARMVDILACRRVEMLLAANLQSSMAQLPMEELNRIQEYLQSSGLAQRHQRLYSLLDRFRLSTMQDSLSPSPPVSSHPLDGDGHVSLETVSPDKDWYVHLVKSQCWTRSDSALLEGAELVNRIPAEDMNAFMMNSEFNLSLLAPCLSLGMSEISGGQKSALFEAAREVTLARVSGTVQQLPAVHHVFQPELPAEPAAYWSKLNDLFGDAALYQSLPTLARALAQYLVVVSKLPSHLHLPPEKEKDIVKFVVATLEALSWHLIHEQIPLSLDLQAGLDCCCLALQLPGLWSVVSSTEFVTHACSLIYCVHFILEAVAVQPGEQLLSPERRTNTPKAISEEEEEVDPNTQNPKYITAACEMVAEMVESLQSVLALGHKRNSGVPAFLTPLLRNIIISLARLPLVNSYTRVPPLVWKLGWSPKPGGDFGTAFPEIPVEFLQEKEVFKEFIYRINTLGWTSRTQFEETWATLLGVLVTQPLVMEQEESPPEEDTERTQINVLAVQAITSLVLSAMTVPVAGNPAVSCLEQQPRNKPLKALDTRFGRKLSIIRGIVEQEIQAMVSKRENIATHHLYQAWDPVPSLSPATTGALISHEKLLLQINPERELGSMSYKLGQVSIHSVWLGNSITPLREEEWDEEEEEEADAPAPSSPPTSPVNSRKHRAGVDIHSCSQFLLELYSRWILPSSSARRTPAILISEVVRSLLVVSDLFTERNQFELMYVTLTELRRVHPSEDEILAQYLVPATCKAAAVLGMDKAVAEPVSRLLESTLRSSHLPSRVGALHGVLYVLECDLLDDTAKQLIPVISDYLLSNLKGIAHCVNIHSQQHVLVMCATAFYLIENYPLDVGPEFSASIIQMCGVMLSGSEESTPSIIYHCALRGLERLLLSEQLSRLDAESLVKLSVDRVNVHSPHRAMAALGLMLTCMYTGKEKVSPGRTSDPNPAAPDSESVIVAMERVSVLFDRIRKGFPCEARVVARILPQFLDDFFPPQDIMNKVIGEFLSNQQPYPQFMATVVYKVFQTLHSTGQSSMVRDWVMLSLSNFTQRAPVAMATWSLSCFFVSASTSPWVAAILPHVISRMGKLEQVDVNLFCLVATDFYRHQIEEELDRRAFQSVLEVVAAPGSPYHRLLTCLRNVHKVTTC
Active calls of the source: *; i = inactive; / = no result given. This is one part of a sample in which hits are shown more often than they occur. No stated cut-off is given here; in the data, active means inhibition above about 50%; inactive means the rest.

SMILES	Pf apPOL inh	mHTT CaM bind
O=C(c1cc2ccccc2o1)N1CCN(c2ccc(C(F)(F)F)cc2[N+](=O)[O-])CC1	17	47
COc1ccc(OC)c(/C=C2\N=C(c3ccc(Cl)c([N+](=O)[O-])c3)OC2=O)c1	-3	68*
COc1ccc(Cl)cc1CN1CCN(c2ccc(N3C(=O)CCCC3=O)cc2[N+](=O)[O-])CC1	-24	73*
CCOC(=O)C(C#N)=CN(N=Cc1ccccc1)c1ccccc1	-3	/
CC1CCc2cc(F)cc3c(O)c(C(=O)NCCCN(C)C)c(=O)n1c23 (stereo unspecified)	-66	99*
CCOc1c(O)ccc(/C=C2\C(=O)Nc3ccc(Br)cc32)c1[N+](=O)[O-]	-23	94*
CCC(CC)N1CCN(C(=O)c2ccc3[nH]c4c(c3c2)CN(C(C)=O)CC4)CC1	-5	38
CC(=O)N(C1=C(N2CCOCC2)C(=O)c2ccccc2C1=O)c1ccc(C(=O)O)cc1	-12	18
O=C(O)C1CC=CCC1C(=O)N1CCC(Cc2ccccc2)CC1 (stereo unspecified)	1	-1
CCc1cc(NC(=O)Cc2cccs2)nn1-c1ccc(OC)cc1	-4	10
CCCCNC(=O)c1cc2nc(-c3ccc([N+](=O)[O-])cc3)cc(C(F)(F)F)n2n1	-3	1
CCN(CC)C1=C(n2nnc3ccccc32)C(=O)c2ccccc2C1=O	-6	27
CN(C)c1ccc(C=NNC2=NCCN2)cc1	-3	/
Cc1cccc(C)c1NC(=O)c1cc(S(=O)(=O)N2CC(C)CC(C)C2)ccc1F (stereo unspecified)	23	-8
COc1ccc(CNc2ccc(SC)cc2)cc1	6	43
O=C(Nc1ccc2oc(-c3cccc(F)c3)nc2c1)c1cc([N+](=O)[O-])ccc1Cl	3	2
Cc1ccc(Cl)cc1NC(=O)C1CC(=O)N(CCc2c[nH]c3ccc(F)cc23)C1 (stereo unspecified)	-4	89*
O=C(CSc1cn(Cc2ccccc2Cl)c2ccccc12)Nc1ccc2c(c1)OCO2	-7	34
O=C1CC(=C2C(=O)c3ccccc3C2=O)c2ccccc21	/	86*
Nc1cc(N)nc(SCC(=O)NCc2ccccc2)n1	-3	4
Cc1ccc(S(=O)(=O)NCCC2CCN(C(=O)c3ccc(F)cc3)CC2)cc1C	-3	30
CC(C)NC(=O)c1cc2cn(C3CCCC3)cc2s1	-4	17
Cn1ccc2c(-c3ccc(F)cc3)cc3c(c21)C1CCC3O1 (stereo unspecified)	-8	23
CCN(C(=O)c1cccnc1)c1ccccc1C	-1	0
O=C(NCc1cccc(F)c1)C1CC(=O)N(Cc2ccc(F)cc2)C1 (stereo unspecified)	-2	1
SMILES	Pf apPOL inh	mHTT CaM bind
Cc1ccc(C2=NN(C(=O)CN3CCOCC3)C(c3ccccc3C)C2)cc1C (stereo unspecified)	-1	51*
Clc1ccccc1CN1CCc2nc(Nc3ccc4c(c3)OCCO4)ncc2C1	4	78*
Cc1ccccc1C(=O)NC1CCc2[nH]c3ccc(Br)cc3c2C1 (stereo unspecified)	0	100*
O=C(Nc1cccc(F)c1)c1cc(S(=O)(=O)NCc2ccccc2Cl)ccc1F	-6	1
CCCN1CCN(C(=O)c2ccc(-c3nc4ccccc4n(C)c3=O)cc2)CC1	-3	7
CCOCc1ccc(O)c2ncccc12	-4	100*
N#Cc1cccc(-c2cn3c(n2)N(C(=O)c2ccccc2)CCC3)c1	0	8
Fc1ccc(N=Cc2ccccc2)cc1	9	/
Cc1c(Cl)cccc1S(=O)(=O)N1CCCC(C)(C(=O)NCc2ccccc2)C1 (stereo unspecified)	-4	65*
CC1CCCCN1S(=O)(=O)c1ccc2[nH]c(=O)cc(C(=O)NCc3ccccc3Cl)c2c1 (stereo unspecified)	36	63*
Cn1nc(-c2ccc(Cl)c(Cl)c2)nc2c(=O)n(C)c(=O)nc1-2	9	3
Cc1cccc(-n2nnc(C(=O)NCCc3ccc(Cl)cc3)c2N)c1	-3	-4
CC(C)n1ccc(C(=O)Nc2ccc(N3CCOCC3)cc2)n1	-6	-12
Cc1[nH]nc2nc(SCC(=O)NCc3ccco3)n(-c3ccc(Br)cc3)c(=N)c12	-2	80*
Cc1cc(C)c2c(N3CCSCC3)nc(C(=O)N3CCCCC3)nc2n1	-2	-11
FC(F)(F)c1cccc(CN2CC(c3nc(Cc4ccccc4)no3)C2)c1	-4	62*
CC(C)C1C(=O)N(Cc2cn(CCC3OCCO3)nn2)CCS(=O)(=O)N1Cc1ccc(-c2ccc(Cl)c(Cl)c2)cc1 (stereo unspecified)	-11	98*
COC(=O)C(C)Oc1ccc2oc(=O)cc(-c3cc4ccccc4o3)c2c1 (stereo unspecified)	-3	1
Cn1nc(COc2ccccc2)c2c1CCN(Cc1ccco1)C2	3	14
O=C(NCc1cccs1)NCC1CN(c2ccc3c(c2)OCO3)C(=O)O1 (stereo unspecified)	-4	-11
Cn1ccc2c(-c3ccc4[nH]ccc4c3)cc3c(c21)C1CCC3O1 (stereo unspecified)	0	56*
COc1cc(OC)cc(C2=Cc3ccccc3C(CC(=O)c3ccco3)N2c2ccc(-c3ccc(C(N)=O)cc3)cc2)c1 (stereo unspecified)	2	100*
CN(c1ccc(C(=O)Nc2ccccc2F)cc1)S(=O)(=O)c1ccccc1	0	-13
Cc1cc(F)ccc1NC(=O)c1cc(C)n2nccc2n1	0	-12
COc1ccccc1NC(=O)N1CCc2[nH]cnc2C1c1ccccn1 (stereo unspecified)	-4	36
SMILES	Pf apPOL inh	mHTT CaM bind
CCOc1ccc(-n2c(SC(CC)C(=O)NCCOC)nc3n[nH]c(C)c3c2=N)cc1 (stereo unspecified)	-4	36
CC1=NN(c2ccccc2)C(=O)/C1=C/c1ccc(-c2cccc([N+](=O)[O-])c2)o1	-9	5
N#Cc1ccccc1Nc1sc(C(=O)c2ccccc2)c(N)c1C#N	0	10
COc1ccccc1C1Nc2ccccc2NC2=C1C(=O)CC(c1ccc(Cl)cc1)C2 (stereo unspecified)	-11	5
Cc1cc(C(=O)Nc2cccc(OC(C)C)c2)c(C)o1	-5	51*
CC(C)(C)NC(=O)c1ccc(-c2nc(-c3ccccc3)no2)cc1	-4	-10
Cc1ccc(NC(=O)Cc2nc(-c3ccccc3)n[nH]2)cc1C	-3	-3
Cc1sc2ccn(Cc3ccc(F)cc3)c(=O)c2c1C(=O)N1CCCCCC1	3	64*
O=C(O)c1ccc(Nc2ccccc2)c([N+](=O)[O-])c1	-2	-10
COc1ccc(C2/C=C\CN(S(=O)(=O)c3ccc(-c4ccccc4)cc3)CC(=O)N2Cc2ccc(F)cc2)cc1 (stereo unspecified)	-1	-3
COc1c(Cl)cc(Cl)cc1C1C(C#N)=C(N)Oc2n[nH]c(-c3cccs3)c21 (stereo unspecified)	0	74*
Nc1c(C(=O)C23CC4CC(CC(C4)C2)C3)sc2sc3c(O)cc(=O)[nH]c3c12	/	52*
O=C(CN1CCc2ccccc2C1C(=O)N1CCCC1)N1CCC(Cc2ccccc2)CC1 (stereo unspecified)	-9	68*
CCOc1ccccc1NS(=O)(=O)c1ccc2[nH]c3c(c2c1)CCCC3	-3	26
O=C(Cc1nc(-c2ccccc2)n[nH]1)Nc1ccc(Cl)cc1	-1	-6
O=C(c1cc(Cl)ccc1Cl)N1CCN(CC(O)c2cccs2)CC1 (stereo unspecified)	-1	-12

Screening data: PubChem, University of Kansas High Throughput Screening Laboratory
